{"source": "PubChem BioAssay AID1347420", "about": "(Sanford-Burnham Center for Chemical Genomics, 2020)", "note": "Among all 1,300 compounds or so, about 980 (75%) were called active. Another 4% or so got no clear call; they are omitted. The list shows a part of the results."}
{"biological_target": "Sulfhydryl oxidase 1 (Homo sapiens) (UniProt O00391)", "sequence (O00391 whole entry, looked up)": "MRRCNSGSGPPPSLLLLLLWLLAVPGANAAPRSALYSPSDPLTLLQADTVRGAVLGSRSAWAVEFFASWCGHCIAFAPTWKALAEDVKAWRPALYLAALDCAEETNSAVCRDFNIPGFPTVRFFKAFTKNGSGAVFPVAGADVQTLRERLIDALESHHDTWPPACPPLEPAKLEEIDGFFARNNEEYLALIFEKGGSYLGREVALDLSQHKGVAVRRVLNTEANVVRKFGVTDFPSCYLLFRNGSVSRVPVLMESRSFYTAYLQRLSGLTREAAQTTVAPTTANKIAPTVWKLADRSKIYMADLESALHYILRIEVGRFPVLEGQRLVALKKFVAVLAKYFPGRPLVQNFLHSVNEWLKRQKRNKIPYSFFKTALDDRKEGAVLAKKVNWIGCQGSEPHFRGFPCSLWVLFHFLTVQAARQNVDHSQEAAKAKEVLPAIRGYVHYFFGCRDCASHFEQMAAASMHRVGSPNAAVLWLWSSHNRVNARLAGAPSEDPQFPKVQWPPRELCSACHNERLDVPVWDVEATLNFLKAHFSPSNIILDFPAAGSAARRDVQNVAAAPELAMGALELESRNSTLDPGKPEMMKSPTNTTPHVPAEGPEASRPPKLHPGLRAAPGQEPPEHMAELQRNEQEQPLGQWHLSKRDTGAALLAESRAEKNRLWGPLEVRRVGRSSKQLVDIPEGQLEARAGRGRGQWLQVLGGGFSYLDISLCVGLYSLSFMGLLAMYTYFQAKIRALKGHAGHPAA", "experiment": "inhibition of human sulfhydryl oxidase QSOX1 – biochemical, HyperBlu H2O2 luminescence, HTS, primary screen (AID 1347420); note: values above 100% were filed as inconclusive", "conditions": "recombinant QSOX1, HyperBlu H2O2 luminescence; at 12.5 µM; stronger effect = higher value; active = any value above zero"}
{"smiles": "CCCCCCCCCCCCCCCCCCNC(=O)OCC(COP(=O)([O-])OCC[n+]1ccsc1)OC", "note": "(configuration not stated)", "inhibition": "10.6% (active)"}
{"smiles": "O=c1ccc2c(OCCCCc3ccccc3)c3ccoc3cc2o1", "inhibition": "18.3% (active)"}
{"smiles": "O=C(Nc1ccncc1)c1cc([N+](=O)[O-])ccc1Cl", "inhibition": "41.9% (active)"}
{"smiles": "Cc1cc(C(C)(C)C)cc(C)c1CC1=NCCN1", "inhibition": "5% (active)"}
{"smiles": "Nc1cc(Cl)c(NC2=NCCN2)c(Cl)c1", "inhibition": "23.9% (active)"}
{"smiles": "Nc1nc2[nH]c(=O)cnc2c(=O)[nH]1", "inhibition": "-15.8% (inactive)"}
{"smiles": "CNCC(O)c1ccc(O)c(O)c1", "note": "(configuration not stated)", "inhibition": "39.2% (active)"}
{"smiles": "NCCS(=O)(=O)O", "inhibition": "9.8% (active)"}
{"smiles": "Nc1nc(N)c2nc(CNc3ccc(C(=O)NC(CCC(=O)O)C(=O)O)cc3)cnc2n1", "note": "(configuration not stated)", "inhibition": "34.3% (active)"}
{"smiles": "CN=C(N)NCCC[C@H](N)C(=O)O", "inhibition": "1.3% (active)"}
{"smiles": "CN1C2CCCC1CC(NC(=O)c1nn(C)c3ccccc13)C2", "note": "(configuration not stated)", "inhibition": "8.4% (active)"}
{"smiles": "CCCC(CCC)C(=O)O", "inhibition": "40.8% (active)"}
{"smiles": "Cc1cccc(C#Cc2ccccc2)n1", "inhibition": "15.5% (active)"}
{"smiles": "Nc1cc(=O)[nH]c(N)n1", "inhibition": "11.6% (active)"}
{"smiles": "CN(Cc1cnc2nc(N)nc(N)c2n1)c1ccc(C(=O)N[C@@H](CCC(=O)O)C(=O)O)cc1", "inhibition": "3.6% (active)"}
{"smiles": "NC(CCCP(=O)(O)O)C(=O)O", "note": "(configuration not stated)", "inhibition": "4% (active)"}
{"smiles": "O=C(O)C1=CC(=C(c2ccc(O)c(C(=O)O)c2)c2ccc(O)c(C(=O)O)c2)C=CC1=O", "inhibition": "42.3% (active)"}
{"smiles": "S=C(S)N1CCCC1", "inhibition": "86.2% (active)"}
{"smiles": "COC(=O)C(N)Cc1ccc(Cl)cc1", "note": "(configuration not stated)", "inhibition": "-8.3% (inactive)"}
{"smiles": "C[C@H]1CC2C3CCC4=CC(=O)C=C[C@]4(C)[C@@]3(Cl)[C@@H](O)C[C@]2(C)[C@@]1(O)C(=O)CO", "note": "(some centres not stated)", "inhibition": "-10.3% (inactive)"}
{"smiles": "O=C(O)c1cc([N+](=O)[O-])ccc1NCCCc1ccccc1", "inhibition": "84.4% (active)"}
{"smiles": "OCCN1CCN(CCCN2c3ccccc3C=Cc3ccccc32)CC1", "inhibition": "47.2% (active)"}
{"smiles": "NC(N)=N/N=C/c1c(Cl)cccc1Cl", "inhibition": "-6.1% (inactive)"}
{"smiles": "Cc1cc(O)c2c(c1)C(=O)c1cc(O)cc(O)c1C2=O", "inhibition": "17.7% (active)"}
{"smiles": "CN(C)CC[C@@H](c1ccc(Cl)cc1)c1ccccn1", "inhibition": "3.5% (active)"}
{"smiles": "NC(=O)CC[C@H](N)C(=O)O", "inhibition": "1.7% (active)"}
{"smiles": "CNCCC(Oc1ccccc1OC)c1ccccc1", "note": "(configuration not stated)", "inhibition": "2.8% (active)"}
{"smiles": "NC[C@@H]1O[C@H](c2ccccc2)Cc2c1ccc(O)c2O", "inhibition": "71.1% (active)"}
{"smiles": "C#CC(N)CCC(=O)O", "note": "(configuration not stated)", "inhibition": "13.5% (active)"}
{"smiles": "COc1ccc(C(=O)NCc2cccnc2)cc1C(=O)NCc1cccnc1", "inhibition": "1.3% (active)"}
{"smiles": "CN(C)CCCN1c2ccccc2Sc2ccc(Cl)cc21", "inhibition": "98.2% (active)"}
{"smiles": "CCCN(CCC)C(=O)C(CCC(=O)O)NC(=O)c1ccccc1", "note": "(configuration not stated)", "inhibition": "12% (active)"}
{"smiles": "CN(C)CCC=C1c2ccccc2CCc2ccccc21", "inhibition": "23.9% (active)"}
{"smiles": "CCN(CC)CCOC(=O)c1ccc(N)cc1", "inhibition": "-5.5% (inactive)"}
{"smiles": "CN1CCN(C2=Nc3ccccc3Oc3ccc(Cl)cc32)CC1", "inhibition": "-12.8% (inactive)"}
{"smiles": "CC(C)(Oc1ccc(CCNC(=O)c2ccc(Cl)cc2)cc1)C(=O)O", "inhibition": "5.4% (active)"}
{"smiles": "C=CCN1CCc2cc(O)c(O)cc2C(c2ccccc2)C1", "note": "(configuration not stated)", "inhibition": "76.8% (active)"}
{"smiles": "Ic1ccc(N2CCN(Cc3c[nH]c4ncccc34)CC2)cc1", "inhibition": "23.8% (active)"}
{"smiles": "CC(C)NNC(=O)c1ccncc1", "inhibition": "0.1% (active)"}
{"smiles": "CN1C2CCC1CC(OC(c1ccccc1)c1ccccc1)C2", "note": "(configuration not stated)", "inhibition": "7.5% (active)"}
{"smiles": "N=c1ccn2c(n1)OC1C(O)[C@@H](CO)O[C@H]12", "note": "(some centres not stated)", "inhibition": "6.1% (active)"}
{"smiles": "Nc1nc(Cl)nc2c1ncn2[C@@H]1O[C@H](CO)[C@H](O)C1O", "note": "(some centres not stated)", "inhibition": "13.7% (active)"}
{"smiles": "C[C@]12CCC(=O)C=C1CC[C@@H]1[C@@H]2CC[C@@]2(C)[C@H]1CC[C@]2(O)C(=O)CO", "inhibition": "-11% (inactive)"}
{"smiles": "NCCc1cnc[nH]1", "inhibition": "10.9% (active)"}
{"smiles": "CCC(NC(C)C)C(O)c1ccc(O)c(O)c1", "note": "(configuration not stated)", "inhibition": "38.5% (active)"}
{"smiles": "N=C(N)SCCc1ccc(CCSC(=N)N)cc1", "inhibition": "9% (active)"}
{"smiles": "Cc1nc2c(OCc3ccccc3)cccn2c1CC#N", "inhibition": "11.8% (active)"}
{"smiles": "CN(C)CCCc1cc(C(=O)Nc2ccc(-c3ccncc3)cc2)ccc1O", "inhibition": "14.6% (active)"}
{"smiles": "CCn1cc(C(=O)O)c(=O)c2cc3c(cc21)OCO3", "inhibition": "-7.6% (inactive)"}
{"smiles": "CC(C)C[C@H](NC(=O)C1OC1C(=O)O)C(=O)NCCCCN=C(N)N", "note": "(some centres not stated)", "inhibition": "-7.9% (inactive)"}
{"smiles": "Cn1c(=O)c2[nH]c(C3CCCC3)nc2n(C)c1=O", "inhibition": "7.5% (active)"}
{"smiles": "N[C@@H](CCCC(=O)O)C(=O)O", "inhibition": "16.9% (active)"}
{"smiles": "Cn1cc(C(F)(F)F)nc1-c1ccc(OCC(O)CNCCOc2ccc(O)c(C(N)=O)c2)cc1", "note": "(configuration not stated)", "inhibition": "45.1% (active)"}
{"smiles": "CCc1c(C(=O)NCCc2ccc(N3CCCCC3)cc2)[nH]c2ccc(Cl)cc12", "inhibition": "13.2% (active)"}
{"smiles": "CN(C)CCC(c1ccc(Cl)cc1)c1ccccn1", "note": "(configuration not stated)", "inhibition": "6.9% (active)"}
{"smiles": "CN1CCC[C@H]1c1cccnc1", "inhibition": "2.5% (active)"}
{"smiles": "O=C(O)/C=C/c1cnc[nH]1", "inhibition": "10.6% (active)"}
{"smiles": "CCCCCCN(CCCCCC)C(=O)Cc1c(-c2ccc(F)cc2)[nH]c2ccccc12", "inhibition": "22.4% (active)"}
{"smiles": "O=C1NC(=O)/C(=C/c2ccc3nccnc3c2)S1", "inhibition": "5.7% (active)"}
{"smiles": "O=C1CCC(c2ccc(-n3ccnc3)cc2)=NN1", "inhibition": "10% (active)"}
{"smiles": "CCN(CC)CCNC(=O)c1ccc(NS(C)(=O)=O)cc1", "inhibition": "9.7% (active)"}
{"smiles": "Nc1nnc(-c2cccc(Cl)c2Cl)c(N)n1", "inhibition": "4.9% (active)"}
{"smiles": "O=[N+]([O-])c1cccc2c(Br)[nH]nc12", "inhibition": "47.4% (active)"}
{"smiles": "C[C@@H](O)[C@H]1C(=O)N2C(C(=O)O)=C(SCCN=CN)C[C@H]12", "inhibition": "17.6% (active)"}
{"smiles": "NC1(C(=O)O)CC1", "inhibition": "0.9% (active)"}
{"smiles": "CCCNCC(O)COc1ccccc1C(=O)CCc1ccccc1", "note": "(configuration not stated)", "inhibition": "9.1% (active)"}
{"smiles": "NC[C@H](O)c1ccc(O)c(O)c1", "inhibition": "55.1% (active)"}
